Reference: PubChem BioAssay AID1476 (National Center for Advancing Translational Sciences (NCATS), 2009)
About 4,500 (2.2%) of roughly 200,000 compounds were called active. Not shown: some 12% with an inconclusive outcome. Only a selection was taken, and actives are over-represented in it overall. A number with no mark means an inactive call. Calls come from the whole dose curve; as a rule, active = well fitted inhibition curve with a large enough effect; inconclusive = small, poorly fitted or top-dose-only effect, or effect the other way; inactive = flat fitted curve, though single readings scatter.

Biological target: Cruzipain (Trypanosoma cruzi) (UniProt P25779)
Sequence (P25779 123-467 limits assumed): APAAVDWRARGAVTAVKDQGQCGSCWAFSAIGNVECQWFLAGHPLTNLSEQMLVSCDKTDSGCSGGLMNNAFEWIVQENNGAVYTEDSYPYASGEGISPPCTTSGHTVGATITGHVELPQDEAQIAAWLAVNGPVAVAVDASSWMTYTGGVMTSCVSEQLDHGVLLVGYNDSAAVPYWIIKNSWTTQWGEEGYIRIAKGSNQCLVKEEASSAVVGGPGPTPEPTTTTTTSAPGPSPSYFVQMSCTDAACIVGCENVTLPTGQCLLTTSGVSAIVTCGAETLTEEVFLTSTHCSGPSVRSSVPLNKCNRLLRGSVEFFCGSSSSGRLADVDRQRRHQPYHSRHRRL
Test: qHTS Assay for Promiscuous and Specific Inhibitors of Cruzain (without detergent); note: nearly all actives have a fitted effect of over 40% in size;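 for max response, negative = inhibition: plate controls were enzyme without inhibitor for no effect and buffer without enzyme for full effect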
Conditions: purified cruzain, Z-FR-AMC fluorescence, no detergent
Method in brief: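 Detergent-free condition (0.00005% Triton X-100) in acetate buffer pH 5.5 with DTT. 1.5 nM enzyme and compound were pre-mixed 15 min, then 2 uM Z-FR-AMC substrate added; reaction progress from fluorescence change between first and third reads (60 s).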
Potency is the fitted concentration of half-maximal effect.

Going from `COc1ccc(-c2cccc(NS(=O)(=O)c3cc(C)c(OC)c(C)c3C)c2)nn1` to `COc1cccc(NC(=O)CSc2cc(=O)n(C)c3ccc(Cl)cc23)c1`, the max response, negative = inhibition falls from -5.81% to -14.5%.

Compared with `Cc1ccccc1CNC(=O)c1ccc(NC(=O)N2CCCCc3ccccc32)cc1`, `O=S(=O)(NCC(c1ccccc1)N1CCc2ccccc21)c1ccccc1` (centres undefined) is higher in max response, negative = inhibition: -9.89% for the first, 4.54% for the second.

Compared with `Cc1ccc(-c2nnc(SCC(=O)NCc3ccccc3)nc2-c2ccc(C)cc2)cc1`, `COc1ccccc1OCCCn1c(-c2ccc(Cl)cc2)nc2ccccc2c1=O` is higher in max response, negative = inhibition: -17.5% for the first, 3.21% for the second.

First: Brc1ccc2c(c1)NC(c1cccnc1)=NC(c1ccccc1)=N2
Second: COC(=O)c1cn(-c2ccccc2)nc1-c1cccnc1
The max response, negative = inhibition of the first is lower: 2.72% for the first, 10.9% for the second.

Compared with `CCCCN(C)CCCNC(=O)CN1N=C(c2ccc(OC)cc2)CCC1=O`, `CCCCN(C)CCC(=O)Nc1ccc(Cl)cc1` is lower in max response, negative = inhibition: 2.7% for the first, -0.803% for the second.

Going from `Cc1nn(C)c2c1c(C(F)(F)F)cc(=O)n2C(C)C(=O)NCc1ccc(Cl)cc1` (centres undefined) to `Cc1nc(NC(=O)CN(C)S(=O)(=O)c2ccc(Cl)cc2)sc1C`, the max response, negative = inhibition falls from -3.11% to -3.63%.

Going from `COc1ccc(C2=NN(C(=O)c3cccnc3)C(c3ccccc3)C2)cc1` (centres undefined) to `Cc1ccc(C(=O)Nc2nc(-c3ccccc3)ns2)cc1`, the max response, negative = inhibition falls from 7.92% to 5.68%.

First: COc1ccc(C(=O)NNC(=S)NC(=O)c2ccccc2[N+](=O)[O-])cc1
Second: COC(=O)c1ccc(-c2nc3cc(NC(C)=O)ccc3o2)cc1
The max response, negative = inhibition of the first is lower: -1.55% for the first, 5.54% for the second.

Compared with `CCOC(=O)C1CCCN(C(=O)c2ccc(-n3ccc4ccccc43)s2)C1` (centres undefined), `CCOc1ccccc1NC(=O)C1CCCN(S(=O)(=O)c2cn(C)cn2)C1` (centres undefined) is lower in max response, negative = inhibition: 13.4% for the first, -18.2% for the second.

First: CCOc1ccc(C(=O)c2cn(Cc3ccc(F)cc3)c3ccc(F)cc3c2=O)cc1
Second: CCOc1ccc(S(=O)(=O)c2cn(Cc3ccccc3)c3ccc(OCC)cc3c2=O)cc1
The max response, negative = inhibition of the first is higher: 3.78% for the first, -17.9% for the second.

Going from `Nc1ncc(S(=O)(=O)Nc2ccc(OC(F)(F)F)cc2)cn1` to `CC(NC(=S)Nc1ccc(S(N)(=O)=O)cc1)c1ccc2c(c1)OCO2` (centres undefined), the max response, negative = inhibition falls from -3.7% to -22.3%.

Going from `O=C(c1cn(-c2ccccc2)nc1-c1cccnc1)N1CCCCC1` to `CCC(=O)N1c2ccccc2CC1C(=O)N1CCN(c2ccccc2)CC1` (centres undefined), the max response, negative = inhibition rises from -0.942% to 7.34%.

Going from `CCc1c(C)sc(NC(=O)C2c3ccccc3Oc3ccccc32)c1C(=O)OC(C)C` to `CC(=O)Nc1cccc(NC(=O)c2c(-c3ccccc3)noc2C)c1`, the max response, negative = inhibition rises from -24.3% to 2.43%.

First: COc1ccc(Oc2coc3cc(OC(=O)c4cncc(Br)c4)ccc3c2=O)cc1
Second: CCOc1ccc(-c2cc3c(=O)n(CC(=O)NCc4ccc(OC)cc4)ccn3n2)cc1
The max response, negative = inhibition of the first is lower: -23.9% for the first, 4.06% for the second.

Compared with `CCCOC(=O)c1cc2ccccc2oc1=O`, `CCOC(=O)c1ccc(COC(=O)c2cc(=O)[nH]c3ccccc23)o1` is lower in max response, negative = inhibition: -4.88% for the first, -5.71% for the second.

Compared with `COC(=O)C(C)N(C#N)c1nc(C)nc(C)n1` (centres undefined), `Cc1cc(C)nc(N(C#N)CC(=O)Nc2ccccc2)n1` is higher in max response, negative = inhibition: 1.82% for the first, 5.89% for the second.

Going from `CCCCOc1ccc(NC(=O)c2cc3c(n(-c4ccc(Cl)cc4)c2=O)CCCC3=O)cc1` to `COc1ccc(NC(=O)Cn2c(=O)n(Cc3ccco3)c(=O)c3ccccc32)cc1`, the max response, negative = inhibition falls from 7.21% to -4.83%.

First: CSCCC(NS(=O)(=O)c1ccc2c(c1)oc(=O)n2C)C(=O)NCc1ccccc1 (centres undefined)
Second: CCN(Cc1ccccc1)S(=O)(=O)c1ccc2c(c1)CCCN2C(C)=O
The max response, negative = inhibition of the first is lower: -13% for the first, 12.3% for the second.

First: COc1ccc(CCNC(=O)CCCn2c(=O)c3ccccc3n(Cc3ccc(F)cc3Cl)c2=O)cc1OC
Second: COc1ccc(OC)c(NC(=O)Cn2c(=O)n(Cc3ccccc3)c(=O)c3ccccc32)c1
The max response, negative = inhibition of the first is higher: 13.2% for the first, -9.43% for the second.

Going from `CCc1nnc(SCc2nc(-c3cccc(C)c3)oc2C)c2cc3sc(C)cc3n12` to `CCCCN1CC(c2nc3ccccc3n2CCCCOc2ccc(C)cc2C)CC1=O` (centres undefined), the max response, negative = inhibition rises from -17.8% to 1.93%.

First: COc1ccc(C2CC(c3cccs3)=Nc3ccccc3S2)cc1OC (centres undefined)
Second: COc1ccccc1C(=O)OCc1cc(=O)n2nc(-c3cccs3)sc2n1
The max response, negative = inhibition of the first is higher: 13.4% for the first, -3.73% for the second.

First: O=C(Cn1ncc2c3ccccc3n(Cc3ccccc3)c2c1=O)NC1CCCCCC1
Second: O=C(NC(c1ccccc1)c1ccccc1)N1CCN(CCO)CC1
The max response, negative = inhibition of the first is higher: 10.4% for the first, -2.87% for the second.

Compared with `COc1cn(CC(=O)Nc2cccc(C)c2C)c(CN2CCCCC2)cc1=O`, `COc1ccc(Cl)cc1NC(=O)CCC(=O)c1ccc(C)cc1` is lower in max response, negative = inhibition: 9% for the first, 4.58% for the second.

Going from `Cc1nc(C)c(-c2csc(NCCc3ccccc3)n2)s1` to `CC(C)(C)C(=O)c1cnc(Nc2ccccc2)s1`, the max response, negative = inhibition rises from -11.5% to -10.8%.

First: CCOC(=O)c1csc(NC(=O)Nc2cccc(OC)c2)n1
Second: COc1cccc(NC(=O)c2csnn2)c1
The max response, negative = inhibition of the first is higher: 8.19% for the first, -5.7% for the second.

Compared with `CN(CCCC(=O)Nc1nccs1)S(=O)(=O)c1ccc(Cl)cc1`, `O=C(Nc1ccccc1)c1nnsc1S(=O)(=O)c1ccc(Cl)cc1` is lower in max response, negative = inhibition: -7.25% for the first, -8.46% for the second.

Compared with `CC(=O)c1sc(NC(=O)c2ccc(C)cc2)nc1C`, `Cc1cc(C(=O)OCC(=O)Nc2nnc(C(C)C)s2)c2ccccc2n1` is higher in max response, negative = inhibition: -25% for the first, -3.17% for the second.

Going from `Cc1ccc(Cl)cc1NC(=O)NC1COc2ccccc2C1` (centres undefined) to `O=C(ON=C1CCN(S(=O)(=O)c2ccccc2)CC1)c1ccc(Cl)cc1`, the max response, negative = inhibition rises from -7.18% to 20.4%.

Compared with `CCCCC(=O)N/N=C(\C)CC(=O)Nc1cc(Cl)ccc1OC`, `COc1cc(NC(=O)CCNC(=O)Cn2ccc3ccccc3c2=O)cc(OC)c1OC` is lower in max response, negative = inhibition: 7.24% for the first, -10.9% for the second.

First: CCOCCn1ccc2c(OCC(=O)NCc3ccc(C)cc3)cccc2c1=O
Second: CCc1nn(CCCC(=O)NCc2ccccc2OC)c(=O)c2cc3occc3n12
The max response, negative = inhibition of the first is higher: 4.16% for the first, -6.49% for the second.

Going from `Cc1cc(F)ccc1NC1(c2ccccc2)C(=O)c2ccccc2C1=O` to `Cc1ccccc1-c1nc2cc(NC(=O)c3cccc(OCCC(C)C)c3)ccc2o1`, the max response, negative = inhibition falls from -5.27% to -8.64%.

Going from `CCOC(=O)c1ccc(NC(=O)C2CCN(S(=O)(=O)c3ccc4c(c3)CCCC(=O)N4)CC2)cc1` to `O=C(NC1CC(=O)N(c2ccc(F)cc2)C1)c1ccc(S(=O)(=O)N2CCCC2)cc1` (centres undefined), the max response, negative = inhibition rises from 1.28% to 8.64%.

Going from `CC(C)NC(=O)C(=O)NCCN1CCN(S(=O)(=O)c2ccc(Cl)cc2)CC1` to `CC(=O)c1ccc(N2CCN(c3nc4c(S(=O)(=O)c5ccccc5)nnn4c4ccc(Cl)cc34)CC2)cc1`, the max response, negative = inhibition rises from -2.28% to 0.808%.

Compared with `Cc1ccc(C)c(S(=O)(=O)c2nnn3c2nc(N2CCOCC2)c2sccc23)c1`, `Cn1nnc2c(N3CCN(c4ccccc4)CC3)ncnc21` is lower in max response, negative = inhibition: 0.86% for the first, -1.23% for the second.

First: Cc1ccc2nc(COc3cccc(NC(=O)c4cccc(Cl)c4)c3)cc(=O)n2c1
Second: COc1ccc(S(=O)(=O)NCc2cccn2Cc2cccc(C)c2)cc1Cl
The max response, negative = inhibition of the first is lower: -16.6% for the first, 6.08% for the second.

Going from `COc1ccc(Br)cc1C1CC(=O)Nc2c1c(C)nn2-c1nc(C)cc(C)n1` (centres undefined) to `CCCS(=O)(=O)c1ncc(Cl)c(C(=O)Nc2scc(-c3ccccc3)c2C(=O)OCC)n1`, the max response, negative = inhibition falls from 3.34% to -26.6%.

First: O=C1/C(=C/c2ccc3c(c2)OCO3)CCC/C1=C\c1ccc2c(c1)OCO2
Second: O=C(COC(=O)/C(=C/c1cccs1)c1cccs1)NCc1ccccc1Cl
The max response, negative = inhibition of the first is lower: -11.7% for the first, 3.79% for the second.

`O=C(COC(=O)CCc1c[nH]c(=O)[nH]1)Nc1ccccc1Cl` showed a max response, negative = inhibition of -19.9%.

With `COc1ccc(C2CC(c3ccccc3)=NN2C(=O)c2ccc(Cl)c([N+](=O)[O-])c2)cc1` (centres undefined) the Potency was 10 µM (active).
For `O=C(COC(=O)/C=C/c1cn(-c2ccccc2)nc1-c1cccnc1)Nc1ccc(Cl)cc1Cl`, the Potency was 10 µM (active).
With `CCc1ccc(Oc2coc3cc(OC(=O)c4cc5ccccc5oc4=O)ccc3c2=O)cc1` the Potency was 3.98 µM (active).
`CNc1nc(SC)nc(N(C#N)CC(=O)OC)n1` was tested, and the Potency was 25.1 µM (active).
With `COc1ccc(C2CC(c3cccs3)=NN2C(=O)COC(=O)c2cc3ccccc3cc2O)cc1OC` (centres undefined) the Potency was 12.6 µM (active).
For `O=C(CN1CCc2ccccc21)NC(c1ccccc1)c1ccccc1`, the Potency was 25.1 µM (active).
`Cc1ccc(Nc2nc(-c3sc(NC(=O)c4ccccc4)nc3C)cs2)cc1` was tested, and the Potency was 31.6 µM (active).
`C=CCCC(=O)Nc1nc(C)c(-c2csc(Nc3ccc(Cl)cc3)n2)s1` was tested, and the Potency was 12.6 µM (active).
For `CCCCC(=O)Nc1nc(C)c(-c2csc(Nc3ccc(Cl)cc3)n2)s1`, the Potency was 7.94 µM (active).
`CCCCCCC(=O)Nc1nc(C)c(-c2csc(Nc3cccc(OC)c3)n2)s1` was tested, and the Potency was 10 µM (active).
With `CCCCCCC(=O)Nc1nc(C)c(-c2csc(Nc3cc(Cl)ccc3OC)n2)s1` the Potency was 3.16 µM (active).
`Cc1c(C2=CCN(S(=O)(=O)c3ccc(Cl)cc3)CC2)c2ccccc2n1C` was tested, and the Potency was 31.6 µM (active).
With `O=C(COC(=O)c1cc(=O)[nH]c2ccccc12)Nc1nc(-c2cccc(Br)c2)cs1` the Potency was 15.8 µM (active).
With `O=C(c1ccc(Cl)cc1)c1cnc(Nc2ccccc2)s1` the Potency was 15.8 µM (active).
In the case of `COc1cccc(C(=O)Nc2ccc3oc(-c4ccc5ccccc5c4)nc3c2)c1`, the Potency is reported as 12.6 µM (active).
In the case of `CCOC(=O)c1c(-c2cccc(C)c2)csc1NC(=O)c1c(-c2ccccc2)noc1C`, the Potency is reported as 7.94 µM (active).
In the case of `COc1ccc(NC(=O)Cn2c(=O)n(Cc3ccc(C(=O)NCc4ccccc4Cl)cc3)c(=O)c3ccccc32)cc1`, the Potency is reported as 10 µM (active).
`NS(=O)(=O)c1ccc(NC(=O)COC(=O)c2c3c(nc4ccccc24)/C(=C\c2ccc4c(c2)OCO4)CCC3)cc1` was tested, and the Potency was 20 µM (active).
For `O=C(COC(=O)c1c2c(nc3ccccc13)/C(=C\c1cccs1)CCC2)Nc1ccccc1Cl`, the Potency was 31.6 µM (active).
